PubChem BioAssay (Tox21)
Unmarked numbers belong to inactive results. Records with an inconclusive call do not appear. Where a call stands in place of a potency, no number is given. The source made the active and inactive calls. Unless noted, calls come from the whole dose curve; as a rule, active = well fitted curve in the direction sought with a large enough effect in the repeat runs; inconclusive = weak or mixed curves; inactive = no such curve, though single readings can be large; an effect the other way counts as inactive or inconclusive.

Assays:
[1] = qHTS assay to identify small molecule antagonists of the estrogen related receptor (ERR) signaling pathway from Tox21 library - cell viability counter screen (AID 1224834); note: nearly all actives have a fitted effect of over 30% in size; note: potency is the fitted concentration of half-maximal effect
How it was run: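 Compounds in DMSO were pinned onto ERR cells that had been incubated for 6 h, and the plates were held at 37 C for 17.5 h. CellTiter-Fluor reagent was then added and fluorescence was measured after 30 min.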

[2] = molecular target: Luciferin 4-monooxygenase (Photinus pyralis) (UniProt P08659); assay: qHTS assay to identify small molecule inhibitors of firefly luciferase (AID 1224835); note: nearly all actives have a fitted effect of over 25% in size; note: potency is the fitted concentration of half-maximal effect
Chain of Luciferin 4-monooxygenase (Photinus pyralis) (P08659 whole entry, looked up): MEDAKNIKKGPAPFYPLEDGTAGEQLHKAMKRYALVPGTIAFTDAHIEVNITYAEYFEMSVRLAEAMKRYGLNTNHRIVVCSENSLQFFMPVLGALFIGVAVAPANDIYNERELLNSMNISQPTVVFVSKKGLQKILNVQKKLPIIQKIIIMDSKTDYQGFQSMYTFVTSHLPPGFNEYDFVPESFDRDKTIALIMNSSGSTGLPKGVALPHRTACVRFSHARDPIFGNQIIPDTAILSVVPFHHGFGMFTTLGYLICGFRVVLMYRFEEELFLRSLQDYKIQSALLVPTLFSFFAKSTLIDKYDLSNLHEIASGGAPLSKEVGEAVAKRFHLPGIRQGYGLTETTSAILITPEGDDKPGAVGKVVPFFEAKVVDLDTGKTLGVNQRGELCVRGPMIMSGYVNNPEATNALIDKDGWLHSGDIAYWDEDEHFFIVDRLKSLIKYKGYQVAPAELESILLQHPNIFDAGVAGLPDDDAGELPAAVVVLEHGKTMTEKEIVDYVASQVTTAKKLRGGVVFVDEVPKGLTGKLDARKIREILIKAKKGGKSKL
How it was run: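 Quantitative HTS format; KM concentrations of both substrates. Purified P. pyralis FLuc activity quantified from luminescence images.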

[3] = qHTS assay to identify small molecule agonists of the constitutive androstane receptor (CAR) signaling pathway - cell viability counter screen (AID 1224836); note: nearly all actives have a fitted effect of over 45% in size; note: potency is the fitted concentration of half-maximal effect
How it was run: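 Compound titrations (15 concentrations) went onto HepG2-CYP2B6-hCAR cells 4 h after seeding, alongside PK11195 at a final 0.75 uM; a 23 h, 37 C/5% CO2 incubation preceded CellTiter-Fluor viability measurement.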

[4] = qHTS assay to identify small molecule antagonists of the constitutive androstane receptor (CAR) signaling pathway - cell viability counter screen (AID 1224837); note: nearly all actives have a fitted effect of over 45% in size; note: potency is the fitted concentration of half-maximal effect
How it was run: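 Cells are seeded, rested 4 hr at 37 C/5% CO2, dosed with compound (15-point series) and 50 nM CITCO, incubated a further 23 hr, and then CellTiter-Fluor reagent is added before fluorescence is read. The line is HepG2 with stable hCAR and CYP2B6-2.2kb.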

[5] = molecular target: Nuclear receptor subfamily 1 group I member 3 (Homo sapiens) (UniProt Q14994); assay: qHTS assay to identify small molecule antagonists of the constitutive androstane receptor (CAR) signaling pathway (AID 1224838);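 note: HepG2 cells stably expressing hCAR with CYP2B6 luciferase reporter stimulated by CITCO; nearly all actives have a fitted effect of over 40% in size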
Chain of Nuclear receptor subfamily 1 group I member 3 (Homo sapiens) (Q14994 whole entry, looked up): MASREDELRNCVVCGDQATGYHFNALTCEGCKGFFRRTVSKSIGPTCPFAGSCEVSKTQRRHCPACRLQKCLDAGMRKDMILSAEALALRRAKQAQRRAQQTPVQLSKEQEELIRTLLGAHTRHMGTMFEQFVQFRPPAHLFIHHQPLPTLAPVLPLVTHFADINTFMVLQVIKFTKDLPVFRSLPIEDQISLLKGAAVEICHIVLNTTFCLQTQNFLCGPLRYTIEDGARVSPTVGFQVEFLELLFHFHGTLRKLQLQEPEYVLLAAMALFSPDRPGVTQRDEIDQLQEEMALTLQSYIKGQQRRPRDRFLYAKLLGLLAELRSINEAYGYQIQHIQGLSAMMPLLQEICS
How it was run: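 Luminescence from a CYP2B6-2.2kb promoter reporter in hCAR-expressing HepG2 cells reflects CAR signaling. Cells received compounds at 15 concentrations and 50 nM CITCO (final), then incubated 24 h at 37 C/5% CO2.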

[6] = molecular target: Nuclear receptor subfamily 1 group I member 3 (Homo sapiens) (UniProt Q14994); assay: qHTS assay to identify small molecule agonists of the constitutive androstane receptor (CAR) signaling pathway (AID 1224839);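 note: HepG2 cells stably carrying human CAR and a CYP2B6 luciferase reporter; nearly all actives have a fitted effect of over 15% in size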
How it was run: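 In this screen, CAR-driven CYP2B6 promoter activity is measured by luminescence in HepG2-CYP2B6-hCAR cells after 24 h with test compounds and 0.75 uM PK11195 (final concentration).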

[7] = qHTS assay to identify small molecule antagonists of the estrogen related receptor signaling pathway with the pleiotropic PPARgamma coactivator (PGC) from Tox21 10K library (AID 1224841; call rule not given here; note: actives are mostly falling curves and most rising ones were filed inactive; nearly all actives have a fitted effect of over 50% in size; note: potency is the fitted concentration of half-maximal effect)
How it was run: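 Cells stably carrying the PGC/ERR reporter, seeded at 2,000 per well, received pin-transferred compounds 6 h post-plating. Exposure lasted 18 h at 37 C. Signal: One-Glo luminescence.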

[8] = qHTS assay to identify small molecule agonists of the estrogen related receptor signaling pathway with the pleiotropic PPARgamma coactivator (PGC) from Tox21 10K library (AID 1224842); note: nearly all actives have a fitted effect of over 15% in size
How it was run: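 PGC/ERR reporter cells (NTP line) were seeded 2,000 per well, rested 6 h at 37 C/5% CO2, then pin-dosed with compounds in DMSO for 18 h at 37 C; luciferase read by One-Glo luminescence after 30 min at room temperature.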

[9] = qHTS assay to identify small molecule agonists of H2AX - cell viability counter screen (AID 1224847; calls by dose curve; note: nearly all actives have a fitted effect of over 30% in size; note: potency is the fitted concentration of half-maximal effect)
How it was run: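 Read-out: CellTiter-Glo luminescence, 30 min RT. Cells: wild-type CHO-K1, 1000/well, 10% FBS, plated overnight at 37C. Treatment: 15 concentrations, 3 hr, 37C, 0.76% DMSO.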

[10] = qHTS assay to identify small molecule antagonists of the estrogen related receptor (ERR) signaling pathway from Tox21 library (AID 1224848); note: nearly all actives have a fitted effect of over 50% in size; note: potency is the fitted concentration of half-maximal effect
How it was run: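 First, 2,000 ERR cells per well were plated and held 6 h at 37 C/5% CO2. Next, compounds in DMSO were pinned in and left 18 h at 37 C. Finally, ONE-Glo was added and luminescence read after 30 min at room temperature.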

[11] = qHTS assay to identify small molecule agonists of the estrogen related receptor (ERR) signaling pathway from Tox21 library (AID 1224849; calls by dose curve; note: nearly all actives have a fitted effect of over 15% in size); settings: ERR reporter cell line, ONE-Glo luciferase, 18 h; at 92.4 µM (top of the series) unless noted
How it was run: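 Quantitative HTS in agonist format: NTP ERR cell line, compounds transferred in DMSO after 6 h plating, 18 h incubation at 37 C, ONE-Glo luminescence endpoint.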

[12] = qHTS RealTime-Glo MT Cell Viability Assay in HEK293 cells - 32 hour (AID 1224868); note: nearly all actives have a fitted effect of over 50% in size; note: potency is the fitted concentration of half-maximal effect
How it was run: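 Assay medium contained NanoLuc luciferase plus cell-permeant prosubstrate, added with HEK293 cells at 600 cells/well. After 5 h at 37 C/5% CO2 compounds were added; plates stayed at 37 C for 40 h with serial luminescence reads.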

[13] = A CellTox Green Cytotoxicity Assay to monitor cytotoxicity in HEK293 cells - 0 hour (AID 1224869); note: nearly all actives have a fitted effect of over 50% in size
How it was run: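 Dead-cell fluorescence measured kinetically: asymmetric cyanine dye, HEK293, 600 cells/well, 5 h settle, 23 nL cpd/DMSO, 37 C, reads 0–40 h every 8 h.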

[14] = molecular target: Thyrotropin receptor (Homo sapiens) (UniProt P16473); assay: qHTS assay to identify small molecule agonists of the thyroid stimulating hormone receptor (TSHR) signaling pathway (AID 1224843; calls by dose curve; note: nearly all actives have a fitted effect of over 45% in size)
Chain of Thyrotropin receptor (Homo sapiens) (P16473 whole entry, looked up): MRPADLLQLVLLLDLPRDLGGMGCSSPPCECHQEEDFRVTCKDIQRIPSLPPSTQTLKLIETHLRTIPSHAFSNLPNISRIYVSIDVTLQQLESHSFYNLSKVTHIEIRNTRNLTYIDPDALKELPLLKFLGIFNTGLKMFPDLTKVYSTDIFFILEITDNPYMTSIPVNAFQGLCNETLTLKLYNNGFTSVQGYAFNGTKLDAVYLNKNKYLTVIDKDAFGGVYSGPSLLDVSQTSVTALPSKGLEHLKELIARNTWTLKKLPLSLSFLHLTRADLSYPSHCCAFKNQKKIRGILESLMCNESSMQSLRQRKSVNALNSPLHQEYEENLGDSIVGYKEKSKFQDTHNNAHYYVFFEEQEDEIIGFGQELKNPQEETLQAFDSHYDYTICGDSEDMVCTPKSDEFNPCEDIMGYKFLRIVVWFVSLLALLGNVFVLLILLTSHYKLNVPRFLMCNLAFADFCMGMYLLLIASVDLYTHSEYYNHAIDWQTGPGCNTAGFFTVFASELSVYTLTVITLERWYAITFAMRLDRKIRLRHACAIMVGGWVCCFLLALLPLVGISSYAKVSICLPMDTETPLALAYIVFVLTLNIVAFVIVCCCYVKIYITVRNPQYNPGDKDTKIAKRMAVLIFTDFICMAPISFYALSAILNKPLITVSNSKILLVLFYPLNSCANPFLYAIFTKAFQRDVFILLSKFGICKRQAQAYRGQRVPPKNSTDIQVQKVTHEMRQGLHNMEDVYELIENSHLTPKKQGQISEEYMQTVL
How it was run: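 Compounds are titrated over 15 concentrations, in triplicate, onto TSHR-HEK293 cells seeded at 800/well. Plates sit 30 min at room temperature before cAMP-d2 and anti-cAMP cryptate are added; signal is read after a further hour.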

[15] = qHTS RealTime-Glo MT Cell Viability Assay in HepG2 cells - 40 hour (AID 1224870); note: nearly all actives have a fitted effect of over 50% in size; note: potency is the fitted concentration of half-maximal effect
How it was run: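 HepG2 cells mixed with RealTime-Glo MT reagents (NanoLuc plus cell-permeant prosubstrate) were seeded at 600 cells/well, incubated 5 h at 37 C/5% CO2, then pinned with compounds in DMSO; nonlytic luminescence tracked viability during 40 h treatment.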

[16] = qHTS assay to identify small molecule antagonists of the estrogen related receptor signaling pathway with the pleiotropic PPARgamma coactivator (PGC) from Tox21 10K library - cell viability counter screen (AID 1224840; active = well fitted cell-killing curve with a large enough effect in the repeat runs, not every such curve was filed as active; note: nearly all actives have a fitted effect of over 40% in size)
How it was run: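 Cell viability is measured by CellTiter-Fluor fluorescence in PGC/ERR cells that receive compounds after a 6-hour attachment period and are then incubated 17.5 hours at 37 C.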

[17] = qHTS assay to identify small molecule agonists of the hypoxia (HIF-1) signaling pathway - cell viability counter screen (AID 1224844; calls by dose curve; note: nearly all actives have a fitted effect of over 50% in size)
How it was run: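 Viability counter screen: HRE-bla ME-180 cells plated 5 hrs before compound addition, treated 17 hrs at 37C and 5% CO2, then CellTiter-Glo added after the FRET reporter read; luminescence after 30 min.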

[18] = qHTS assay to identify small molecule agonists of H2AX (AID 1224845; active = well fitted activation curve with a large enough effect in the signal ratio in the repeat runs, not every such curve was filed as active; the % refers to the signal ratio)
How it was run: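 Wild-type CHO-K1 cells plated overnight, then exposed 3 hr at 37C to compounds at 15 concentrations (0.76% DMSO). Lysed, then HTRF anti-pH2AX(S139)-cryptate/anti-H2AX-d2 detection after 24 hr at room temperature; emissions 665 and 620 nm.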

[19] = qHTS assay to identify small molecule agonists of the hypoxia (HIF-1) signaling pathway (AID 1224846; active = well fitted activation curve with a large enough effect in the signal ratio in the repeat runs, not every such curve was filed as active; the % refers to the signal ratio)
How it was run: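 Agonist mode reporter screen. ME-180 cells stably expressing bla under HRE control received test compounds in DMSO for 17 hrs (37C, 5% CO2), and beta-lactamase activity was then detected with the CCF4-AM FRET substrate.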

[20] = qHTS RealTime-Glo MT Cell Viability Assay in HepG2 cells - 24 hour (AID 1224867); note: nearly all actives have a fitted effect of over 50% in size
How it was run: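 qHTS, HepG2, 600 cells/well, RealTime-Glo (NanoLuc + prosubstrate) added with cells; 5 h preincubation; DMSO compound addition; 37 C; luminescence at 0/8/16/24/32/40 h.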

Row | Compound | Potency [1] | Potency [2] | Potency [3] | Potency [4] | Potency [5] | Potency [6] | Potency [7] | Potency [8] | Potency [9] | Potency [10] | activity change, positive = activation [11] | Potency [12] | Potency [13] | Potency [14] | Potency [15] | Potency [16] | Potency [17] | Potency [18] | Potency [19] | Potency [20]
1 | NNc1nc(-c2ccc([N+](=O)[O-])cc2)cs1 | 6.86 µM (active) | 31.7 µM (active) | 54.5 µM (active) | 54.5 µM (active) | inactive | inactive | 48.6 µM (active) | inactive | 22.5 µM (active) | 27.3 µM (active) | -52.6% | 24.5 µM (active) | inactive |  |  |  |  |  |  | 
2 | O=C1Cc2cc(CCN3CCN(c4nsc5ccccc45)CC3)c(Cl)cc2N1 | 29.8 µM (active) | inactive | inactive | inactive | inactive | inactive |  | inactive |  | 26.6 µM (active) | -35.7% [at 42.5 µM] |  | inactive | inactive | inactive |  |  |  |  | 
3 | C/C=C(\C)C(=O)OCc1ccccc1 | inactive | 63.3 µM (active) | inactive | inactive |  |  | inactive | inactive | inactive | inactive | 5.16% | inactive | inactive | inactive | inactive | inactive | inactive | inactive | inactive | inactive
4 | NNC(=O)c1cccc(C(=O)NN)c1 | inactive | inactive | inactive | inactive | inactive | inactive |  |  |  |  |  | inactive |  |  | inactive | inactive | inactive | inactive | inactive | 
5 | C=C(C)C(=O)OCC[N+](C)(C)C | inactive | inactive | inactive | inactive | inactive |  |  |  | inactive |  |  | inactive | inactive | inactive | inactive | inactive | inactive | inactive | inactive | 
6 | O=CC=C(c1ccccc1)c1ccccc1 | 27.5 µM (active) | inactive | inactive | inactive | inactive |  |  |  |  |  |  | 17.5 µM (active) | inactive |  | inactive |  | inactive |  |  | inactive
7 | CCCCCCC[N+](CC)(CC)CCCCc1ccc(Cl)cc1 | 23.7 µM (active) | inactive | inactive | inactive | inactive |  |  |  | inactive |  |  | 1.9 µM (active) | inactive | inactive | 23.9 µM (active) | inactive | inactive | inactive |  | 
